Results from PubChem BioAssay (EPA / NIEHS).
Calls of active or inactive are those of the source. The calls were made as follows: active = hit-call score of the fitted dose curve at least 0.9, where 1 is the maximum; inactive = score below 0.9.

Assay: ATG_M_19_CIS: Attagene CIS-FACTORIAL HepG2 Assay for M19 Transcription Factor (Internal Marker) (AID 2282939)
Settings: HepG2 Attagene CIS-FACTORIAL M19 internal marker reporter; actives raise or lower the signal
Experimental: ATG_CIS is a cell-based, multiplexed-readout assay that uses HepG2, a human liver cell line, with measurements taken at 24 hours after chemical dosing in a 24-well plate.ATG_M_19_CIS is one of 52 assay component(s) measured or calculated from the ATG_CIS assay. It is designed to make measurements of mRNA induction, a form of inducible reporter, as detected with fluorescence intensity signals by Reverse transcription polymerase chain reaction (RT-PCR) and Capillary electrophoresis technology.Data from the assay component ATG_M_19_CIS was analyzed into 1 assay endpoint. This assay endpoint, ATG_M_19_CIS, was analyzed with bidirectional fitting relative to DMSO as the negative control and baseline of activity. Using a type of inducible reporter, measures of mRNA for gain or loss-of-signal activity can be used to understand the background control at the transcription factor-level as they relate to the gene . Furthermore, this assay endpoint can be referred to as a secondary readout, because this assay has produced multiple assay endpoints where this one serves a background control function. To generalize the intended target to other relatable targets, this assay endpoint is annotated to the background measurement intended target family, where the subfamily is internal marker.
Human liver HepG2 cells are transiently transfected with multiple reporter transcription units (MRTUs) in 6-well plates using FuGene 6 reagent (Roche; 3 ml FuGene/1 mg DNA). The MRTU constructs are regulated by a cis-regulating element (promoter). […] A major difference between the CIS and TRANS system is that in CIS activities of endogenous TFs are measured, whereas the TRANS assay evaluates changes in activities of exogenous, chimeric NR-Gal4 proteins. […] At the end of 24 hour incubation, total RNA was isolated using TriZol reagent (Invitrogen). The isolated RNA is then reverse-transcribed using oligo(dT) primer and Mo-MLV reverse transcriptase (Invitrogen) with DNAse I (Ambion) treatment for 30 min. The one-tenth of the produced cDNA was amplified by PCR using Taq DNA polymerase (Invitrogen) and two reporter sequence-specific primers. The PCR products were fluorescently labeled by primer extension with 6-arboxyfluorescein (6-FAM) 5'-labeled reporter sequence-specific primer (2 min at 95 C, 20 s at 68 C and 10 min at 72 C) and these products were digested with 5U of HpaI (New England Biolabs) for 2h at 37 C. The fragments were purified using Qiaquick PCR columns (Qiagen), analyzed on an ABI 3130xL genetic analyzer (Applied Biosystems) with peak positions identified by using a set of X-rhodamine (ROX)-labeled MapMarker1000 molecular weight standards (BioVentures). The raw capillary electrophoresis data was processed using Attagraph software (Attagene).

outcome, inactive:
O=C(O)c1cc(C(=O)O)cc([N+](=O)[O-])c1
CC(C)CCCCCCc1ccc(OCCOCCO)cc1
CC(C)(C)OC(=O)c1ccc(O)cc1
Cc1ccc2c(c1)C(=O)OC2=O
[O-]n1ccccc1=S.[O-]n1ccccc1=S.[Zn+2]
CCOC(=O)[C@@H](C)Oc1ccc(Oc2nc3ccc(Cl)cc3o2)cc1
C=C(C)C1CC=C(C)C(=O)C1 (stereo not given)
CCC1CCCCC1
CCN(CC)C(=O)N(CC)CC
Cc1c(Cl)cccc1[N+](=O)[O-]
CCCCCC(C=O)=Cc1ccccc1
CCC(C)=O
C=C(C)C(=O)OCCOC1CC2CC1C1C=CCC21 (stereo not given)
C=Cc1ccc(C)cc1
C=CC(=O)OCCCC
OCC#CCO
C=C(CC(=O)O)C(=O)O
OC[C@H]1O[C@@H](Oc2ccc(O)cc2)[C@H](O)[C@@H](O)[C@@H]1O
COc1ccccc1N=Nc1c(S(=O)(=O)O)cc2cc(S(=O)(=O)O)cc(NC(C)=O)c2c1O
OC[C@H]1O[C@@H]2O[C@H]3[C@H](O)[C@@H](O)[C@@H](O[C@H]4[C@H](O)[C@@H](O)[C@@H](O[C@H]5[C@H](O)[C@@H](O)[C@@H](O[C@H]6[C@H](O)[C@@H](O)[C@@H](O[C@H]7[C@H](O)[C@@H](O)[C@@H](O[C@H]8[C@H](O)[C@@H](O)[C@@H](O[C@H]9[C@H](O)[C@@H](O)[C@@H](O[C@H]1[C@H](O)[C@H]2O)O[C@@H]9CO)O[C@@H]8CO)O[C@@H]7CO)O[C@@H]6CO)O[C@@H]5CO)O[C@@H]4CO)O[C@@H]3CO
CCCCC(CC)(CO)CO
CCCC(=O)C(CC)Sc1ccoc1C (stereo not given)
Nc1c(Cl)cc(Cl)cc1[N+](=O)[O-]
CCCCCCCCCCCC(=O)OCC(O)CO (stereo not given)
C[Si]1(C)O[Si](C)(C)O[Si](C)(C)O1
CCOC(=O)C1OC1c1ccccc1 (stereo not given)
CCOC(=O)CN
CC(C)CCCCCCCCCCCCCCC(=O)O
COc1ccc(CCN2CCC(Nc3nc4ccccc4n3Cc3ccc(F)cc3)CC2)cc1
CCCOCCO
c1ccc2cc(Nc3ccc(Nc4ccc5ccccc5c4)cc3)ccc2c1
CC=Cc1ccc(OCC)c(O)c1
CC(=O)c1c(C)c([N+](=O)[O-])c(C(C)(C)C)c([N+](=O)[O-])c1C
CCCCC1(COC(=O)CCC(=O)O)C(=O)N(c2ccccc2)N(c2ccccc2)C1=O
CC(C)C(OC(=O)c1ccccc1)C(C)(C)COC(=O)c1ccccc1 (stereo not given)
COS(=O)(=O)O
C=CCN(CC=C)CC=C
Cc1cc(=O)oc2cc(N(C)C)ccc12
CC(C)(C)C1=CC(=O)C(C(C)(C)C)=CC1=O
C=CCOC(=O)CCCCCC
